Our source for the composite z-score and z-score values is PubChem BioAssay.

Experiment [1] has as its system Wnt5a (protein binding on small-molecule microarray). Nature of the experiment: Wnt5a binders on small-molecule microarray, primary screen, biophysical, 635/667 nm fluorescence (AID 1142).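 Further: fluorescence read at 667 nm with signal to noise per printed feature.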 The conditions noted are these: 635 nm fluorescence, higher = more signal.
Experiment [2] can be described thus: cell viability in Huh7 cells, primary screen, cytotoxicity control for HCV replication inhibitor project, CellTiter-Glo luminescence, basal, 48 h (AID 1143).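 Further: Huh7 hepatoma cells carrying a hepatitis C replication reporter with no stimulus; test concentration not given here.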 The conditions noted are these: Huh7 HCV replicon, higher = more signal, called active from +8 up or from −8 down. A general note: ATP-based viability assays read luminescence as a measure of living cells.

Experiment [3] is described as follows: P. aeruginosa biofilm formation inhibitors, primary screen, PAO1 strain, BacTiter-Glo luminescence, LB-PBS (AID 1144). The conditions noted are these: 12 h, higher = more signal.
Experiment [4] can be described thus: CREB reporter modulators without forskolin, primary screen, cell-based, PC12, CRE-LacZ reporter, unstimulated (AID 1145). To be noted: no forskolin, luminescence, 4.5 h, higher = more signal, called active from +8 up or from −8 down.
A short description of experiment [5]: CREB reporter modulators under forskolin, primary screen, cell-based, PC12, CRE-LacZ reporter, forskolin-stimulated (AID 1146).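 Further: PC12 cells with 6xCRE LacZ reporter stimulated by forskolin 10 µM; beta-galactosidase reporter signal reflecting CREB driven transcription.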 The conditions noted are these: luminescence, 4.5 h, higher = more signal, called active from +8 up or from −8 down.
In experiment [6] the target is Streptavidin (Streptomyces avidinii) (UniProt P22629). The experiment is described as follows: streptavidin binders on small-molecule microarray, primary screen, artefact control for SMM compound annotation, biophysical, 635/667 nm fluorescence (AID 1147).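 Further: signal reflects streptavidin binding to arrayed compounds as a control protein.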 To be noted: streptavidin binding, higher = more signal.
Sequence of Streptavidin (Streptomyces avidinii) (P22629 whole entry, looked up): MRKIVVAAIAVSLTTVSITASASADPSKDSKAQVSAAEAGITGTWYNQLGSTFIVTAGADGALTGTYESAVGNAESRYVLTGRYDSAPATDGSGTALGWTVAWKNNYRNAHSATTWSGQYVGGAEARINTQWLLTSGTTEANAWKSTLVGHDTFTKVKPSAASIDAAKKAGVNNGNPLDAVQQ
Experiment [7] can be described thus: small-molecule binders of probe aInhba, primary screen, biochemical, small-molecule microarray, 635/667 nm fluorescence (AID 1148).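 Further: score merges 667nm spot fluorescence with signal-to-noise for antibody binding to printed compounds.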 The conditions noted are these: higher = more signal.
Experiment [8] deals with Torsin-1A (Homo sapiens) (UniProt O14656). The experiment is described as follows: torsin A binders from cell lysate, primary screen, small-molecule microarray, wild-type, 635/667 nm (AID 1149). The conditions noted are these: COS7 hTOR1A-WT lysate, 635 nm fluorescence, higher = more signal.
Sequence of Torsin-1A (Homo sapiens) (O14656 whole entry, looked up): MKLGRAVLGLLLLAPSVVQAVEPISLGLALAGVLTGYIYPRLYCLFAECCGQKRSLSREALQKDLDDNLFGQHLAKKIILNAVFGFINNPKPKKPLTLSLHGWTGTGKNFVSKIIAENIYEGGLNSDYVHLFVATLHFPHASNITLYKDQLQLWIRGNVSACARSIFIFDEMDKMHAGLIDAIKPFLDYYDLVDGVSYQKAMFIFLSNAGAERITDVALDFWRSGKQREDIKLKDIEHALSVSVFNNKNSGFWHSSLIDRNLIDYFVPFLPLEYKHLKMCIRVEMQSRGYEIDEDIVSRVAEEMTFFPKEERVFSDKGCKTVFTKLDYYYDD
Experiment [9] shares this target. The experiment is described as follows: small-molecule binders of mutant TOR1A in lysate, primary screen, cell lysate, small-molecule microarray, COS7 lysate, 635/667 nm fluorescence (AID 1150).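 Further: score pools 667 nm emission and signal to noise measuring lysate protein binding.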 The conditions noted are these: COS7 hTOR1A mutant lysate, 635 nm fluorescence, higher = more signal.
Experiment [10] deals with Sonic hedgehog protein (Shh). Nature of the experiment: small-molecule binders of Shh protein, primary screen, biochemical, small-molecule microarray, 635/667 nm fluorescence (AID 1151).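 Further: Shh protein binding to compounds spotted on small-molecule microarray slides; score combines spot fluorescence intensity with signal-to-noise across triplicate slides.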 The conditions noted are these: small-molecule microarray binding, 635 nm fluorescence; higher = more signal.
Experiment [11] can be described thus: E. coli DRC41 culture turbidity changes, primary screen, E. coli filamentation inducer project, strain DRC41, OD650, 48 h (AID 1152).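 Further: E. coli MC1000 strain DRC41 lacking acrAB efflux pump and sulA.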 The conditions noted are these: E. coli DRC41 (acrAB sulA), higher = more signal, called active from +8 up or from −8 down.
Experiment [12] in a line: small-molecule binders of probe aLefty1, primary screen, biochemical, small-molecule microarray, 635/667 nm fluorescence (AID 1153).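 Further: score merges spot fluorescence with signal-to-noise ratio from the scanned slide images.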 To be noted: higher = more signal.
A short description of experiment [13]: PSAC antagonists in infected red cells, primary screen, cell-based, P. falciparum Indochina, OD700, 1 h (AID 1154). To be noted: P. falciparum Indochina infected RBC osmotic lysis, higher = more signal, called active from +8 up or from −8 down.
A short description of experiment [14]: PSAC antagonists in infected red cells, primary screen, cell-based, P. falciparum Indochina, OD700, 2 h (AID 1155).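 Further: lysis reports solute entry through the parasite surface anion channel PSAC; channel blockers reduce lysis of infected cells.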 To be noted: P. falciparum Indochina infected erythrocytes, osmotic lysis OD700; higher = more signal, called active from +8 up or from −8 down.
Experiment [15] in a line: osmotic lysis modulators in infected erythrocytes, primary screen, PSAC antagonist project, cell-based, P. falciparum Indochina, OD700, 3 h (AID 1156). To be noted: higher = more signal, called active from +8 up or from −8 down.
The nature of experiment [16]: PSAC antagonists in infected red cells, primary screen, cell-based, P. falciparum Indochina, OD700, 18 h (AID 1157). The conditions noted are these: P. falciparum Indochina infected erythrocytes, osmotic lysis OD700, 18 h; higher = more signal, called active from +8 up or from −8 down.
Experiment [17] is described as follows: modulators of S6 phosphorylation in cells, primary screen, cell-based, A549, cytoblot, luminescence, serum-stimulated (AID 1158).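 Further: serum-stimulated A549 lung adenocarcinoma cells; signal is phosphorylated S6 detected by cytoblot immunostaining with HRP secondary.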 To be noted: A549 phospho-S6 cytoblot, 5 h, higher = more signal.
The target in experiment [18] is NADPH oxidase 2 (Homo sapiens) (UniProt P04839). Nature of the experiment: NOX2-dependent H2O2 signal modulators, primary screen, NOX inhibitor project, cell-based, HEK293-NOX2, PMA-stimulated, Amplex Red fluorescence (AID 1159). Further: test concentration not given here. To be noted: 45 min, higher = more signal, called active from +8 up or from −8 down.
Sequence of NADPH oxidase 2 (Homo sapiens) (P04839 whole entry, looked up): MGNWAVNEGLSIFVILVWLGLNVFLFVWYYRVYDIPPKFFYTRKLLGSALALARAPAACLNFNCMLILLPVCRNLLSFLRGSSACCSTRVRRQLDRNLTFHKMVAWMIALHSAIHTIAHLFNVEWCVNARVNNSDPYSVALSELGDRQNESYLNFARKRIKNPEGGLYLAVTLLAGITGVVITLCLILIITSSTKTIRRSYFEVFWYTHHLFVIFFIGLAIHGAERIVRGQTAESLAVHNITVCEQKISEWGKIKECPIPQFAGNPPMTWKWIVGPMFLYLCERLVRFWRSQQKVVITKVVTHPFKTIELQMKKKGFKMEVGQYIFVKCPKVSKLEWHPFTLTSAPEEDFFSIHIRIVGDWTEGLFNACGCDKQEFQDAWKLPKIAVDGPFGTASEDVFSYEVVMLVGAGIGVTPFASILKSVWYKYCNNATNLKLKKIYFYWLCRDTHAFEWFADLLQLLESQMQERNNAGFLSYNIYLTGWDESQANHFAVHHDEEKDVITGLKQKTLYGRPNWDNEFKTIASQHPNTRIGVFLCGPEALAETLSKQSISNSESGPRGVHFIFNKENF
The target in experiment [19] is NADPH oxidase 4 (Homo sapiens) (UniProt Q9NPH5). The experiment is described as follows: NOX4-dependent H2O2 signal modulators, primary screen, NOX inhibitor project, cell-based, HEK293-NOX4, tetracycline-induced, Amplex Red fluorescence (AID 1160). To be noted: 45 min, higher = more signal, called active from +8 up or from −8 down.
Sequence of NADPH oxidase 4 (Homo sapiens) (Q9NPH5 whole entry, looked up): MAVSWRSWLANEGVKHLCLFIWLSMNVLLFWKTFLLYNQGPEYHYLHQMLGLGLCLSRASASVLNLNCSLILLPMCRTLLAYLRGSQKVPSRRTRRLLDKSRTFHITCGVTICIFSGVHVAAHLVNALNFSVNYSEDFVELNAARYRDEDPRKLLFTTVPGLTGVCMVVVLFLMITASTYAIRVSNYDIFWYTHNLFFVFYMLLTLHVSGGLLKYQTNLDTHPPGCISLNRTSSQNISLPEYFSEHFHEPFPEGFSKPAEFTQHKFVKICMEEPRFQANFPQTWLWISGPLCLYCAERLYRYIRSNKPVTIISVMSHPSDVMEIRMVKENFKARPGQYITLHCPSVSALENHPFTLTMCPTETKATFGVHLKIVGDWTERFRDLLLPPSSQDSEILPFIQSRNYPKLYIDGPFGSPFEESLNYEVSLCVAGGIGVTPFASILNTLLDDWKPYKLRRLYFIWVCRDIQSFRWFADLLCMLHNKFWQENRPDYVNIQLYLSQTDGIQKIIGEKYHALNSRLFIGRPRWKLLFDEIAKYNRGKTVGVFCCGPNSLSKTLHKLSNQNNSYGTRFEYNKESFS
In experiment [20] the target is NADPH oxidase 5 (Homo sapiens) (UniProt Q96PH1). The experiment is described as follows: NOX5-dependent H2O2 signal modulators, primary screen, NOX inhibitor project, cell-based, HEK293-NOX5, Amplex Red fluorescence (AID 1161). To be noted: HEK293-NOX5, ionomycin, 45 min, higher = more signal.
Sequence of NADPH oxidase 5 (Homo sapiens) (Q96PH1 whole entry, looked up): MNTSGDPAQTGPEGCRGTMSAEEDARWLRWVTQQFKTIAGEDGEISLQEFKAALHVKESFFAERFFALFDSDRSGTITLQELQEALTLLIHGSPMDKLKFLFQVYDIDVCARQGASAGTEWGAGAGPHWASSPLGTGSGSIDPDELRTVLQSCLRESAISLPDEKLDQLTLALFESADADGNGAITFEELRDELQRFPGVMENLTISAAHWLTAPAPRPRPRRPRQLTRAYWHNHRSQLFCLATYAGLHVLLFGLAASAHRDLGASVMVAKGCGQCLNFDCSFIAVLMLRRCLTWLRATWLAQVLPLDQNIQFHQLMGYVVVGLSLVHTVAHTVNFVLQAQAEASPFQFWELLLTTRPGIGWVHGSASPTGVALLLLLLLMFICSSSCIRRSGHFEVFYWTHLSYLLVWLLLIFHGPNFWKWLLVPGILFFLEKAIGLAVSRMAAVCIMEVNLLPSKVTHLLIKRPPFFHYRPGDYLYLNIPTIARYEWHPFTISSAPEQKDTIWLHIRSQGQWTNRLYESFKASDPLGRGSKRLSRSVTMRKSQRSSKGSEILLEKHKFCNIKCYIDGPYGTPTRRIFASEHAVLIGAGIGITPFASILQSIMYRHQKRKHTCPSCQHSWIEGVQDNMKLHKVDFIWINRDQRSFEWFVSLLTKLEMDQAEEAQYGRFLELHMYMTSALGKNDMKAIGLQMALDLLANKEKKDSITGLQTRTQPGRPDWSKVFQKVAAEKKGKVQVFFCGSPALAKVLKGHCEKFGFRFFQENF

Activity calls are given as the source filed them. Unless noted, how the calls were made is not given here.

`CCOC(=O)C1=CC[C@@H](c2ccc(OCc3ccccc3)c(OC)c2)N(S(=O)(=O)c2ccc(C)cc2)[C@H]1c1ccc(SC)cc1`: the composite z-score in [1] stood at 0.683; in experiment [6], 1.42; in experiment [7] it was 0.113; in [8] it was 1.28; in [9], 1.4; in experiment [10] it was 0.249. Moreover, in experiment [12], the composite z-score worked out at 0.524. The z-score in experiment [2] is -1.51 (inactive); in [3], 0.765 (inactive); in experiment [4], 0.967 (inactive); in experiment [5], 0.137 (inactive); in experiment [11] it was -1.21 (inactive); in experiment [13], 0.658 (inactive). In addition, the z-score in [14] is 0.9 (inactive); in experiment [15], 0.692 (inactive); in experiment [16], 0.387 (inactive); in experiment [17] it was -0.635; in [18] it was 0.877 (inactive); in experiment [19], 0.0161 (inactive). The z-score in experiment [20] is -0.508.
In the case of `COC(=O)c1cn(C[C@@H](Cc2ccccc2)NC(=O)N[C@H](CO)CCc2oc(C(C)=O)c(C(=O)OC)c2C(=O)OC)nn1`, the composite z-score in experiment [1] turned out to be 0.173; in experiment [6] it was 0.304; in experiment [7] it was 0.108; in experiment [8], 0.658; in [9], 0.268; in [10] it was 1.93. Besides, the composite z-score in experiment [12] is 0.238. The z-score in experiment [2] is -0.102 (inactive); in experiment [3], 0.201 (inactive); in experiment [4], 1.5 (inactive); in experiment [5], -0.981 (inactive); in [11] it was 0.555 (inactive); in experiment [13], 14.3 (active). Moreover, the z-score in experiment [14] is 2.29 (inactive); in [15] it was 1.08 (inactive); in experiment [16] it was 0.872 (inactive); in experiment [17] it was 0.419; in experiment [18], 0.744 (inactive); in experiment [19] it was 1.01 (inactive). The z-score in [20] was determined as 1.84.
`CC=CC(O)C1C=CC2C(=O)N(c3ccccc3)C(=O)C2N1Nc1ccccc1F` (stereo not given): the composite z-score was 0.713 in experiment [1]; -0.0607 in experiment [6]; 0.572 in experiment [7]; 0.804 in [8]; 0.42 in experiment [9]; -0.371 in [10]. Further, in [12], the composite z-score came to 0.762. Further, the z-score in experiment [2] is -0.118 (inactive); in experiment [3], 0.103 (inactive); in experiment [4], 0.481 (inactive); in [5] it was 1.23 (inactive); in [11], -0.857 (inactive); in experiment [13], 4.36 (inactive). In addition, the z-score was 1.24 (inactive) in [14]; 0.164 (inactive) in experiment [15]; 0.512 (inactive) in experiment [16]; -0.819 in experiment [17]; -1.11 (inactive) in experiment [18]; -2.88 (inactive) in [19]. Besides, the z-score in [20] is -2.
As to `O=C(NCc1ccccc1)[C@@H]1c2ccccc2C(=O)N(Cc2ccccc2C(F)(F)F)[C@H]1c1ccc(CO)cc1`, the composite z-score in experiment [1] was -0.405; in experiment [6], -0.752; in experiment [7] it was -0.201; in experiment [8], -1.55; in [9], 0.0481; in [10], -0.687. In experiment [12], this molecule showed a composite z-score of -0.0731. Further, the z-score is -1.55 (inactive) in experiment [2]; 0.714 (inactive) in experiment [3]; 0.324 (inactive) in experiment [4]; -0.0897 (inactive) in experiment [5]; 0.546 (inactive) in experiment [11]; 3.68 (inactive) in [13]. Further, the z-score in experiment [14] was 0.75 (inactive); in [15], 1.53 (inactive); in [16], 0.207 (inactive); in experiment [17], 0.0835; in experiment [18], -1.13 (inactive); in experiment [19], 0.914 (inactive). In [20], this molecule had a z-score of -0.366.
Consider `COc1ccccc1CN1C(=O)c2ccccc2[C@](Cc2ccccc2I)(C(=O)NCC(F)(F)F)[C@@H]1c1ccc(CO)cc1`, for which the composite z-score was 0.431 in [1]; 1.14 in experiment [6]; 0.189 in [7]; 1.36 in experiment [8]; -0.103 in experiment [9]; 0.251 in experiment [10]. Also, the composite z-score in experiment [12] was 0.126. Further, the z-score in experiment [2] is -2.75 (inactive); in experiment [3], -0.243 (inactive); in experiment [4], -0.735 (inactive); in experiment [5] it was 6.82 (inactive); in [11], -0.566 (inactive); in experiment [13], 5.37 (inactive). In addition, the z-score in experiment [14] was 0.82 (inactive); in [15], 2.38 (inactive); in experiment [16] it was 0.401 (inactive); in experiment [17], -0.317; in experiment [18] it was 1.71 (inactive); in experiment [19], -1.73 (inactive). The molecule further displayed a z-score in [20] of -1.05.
